Results on 67 molecules are retold here after PubChem BioAssay AID1259343 (VanderVen Lab, College of Veterinary Medicine, Cornell …, 2017).

The whole screen tested about 6,200 compounds, of which about 2,900 (47%) were called active. So high a share suggests a set chosen from earlier hits. The list shows a part of the results. Unmarked numbers belong to inactive results. Rule as the data show it: active = inhibition above about 50%; inactive = the rest.

This assay can be described thus: Mycobacterium tuberculosis growth inhibition, primary screen (AID 1259343). To be noted: inhibition: at 10 µM, stronger effect = higher value; outcome: 10 uM.
In general, inhibition refers to the drop in the measured response relative to a control, in per cent. Consider `Cc1cc(NC(=O)Cn2cnc3c(nnn3-c3cccc(F)c3)c2=O)no1`, for which the inhibition was 87.4% (active).
Regarding `COCc1ccc(CN2CCCC(C(=O)Nc3ccc(-c4cscn4)cc3)C2)o1` (configuration not stated), the inhibition is 29%.
Regarding `O=C(NN=Cc1ccco1)c1cc(-c2ccc(Cl)cc2)n[nH]1`, the inhibition is 43.3%.
The result for `OCc1ccc(-c2ccc(-c3ccc(CO)s3)o2)s1` reads 48.6%; that for `Cc1ccccc1C1c2[nH]c3ccccc3c2CCN1C(=O)c1cccc(C#CC(C)(C)O)c1` (configuration not stated), -3.93%.
Take `CCOC(=O)C1(Cc2ccc(Cl)cc2)CCN(C(=O)Nc2ccc(Cl)cc2C)CC1`: the inhibition is 1.06%.
As to `O=C(c1cccs1)C1CCCN(Cc2nc(COc3ccccc3)no2)C1` (configuration not stated), the inhibition is 83.9% (active).
The result for `Cc1cc(O)c(S(=O)(=O)c2cc(Cl)c(Cl)cc2Cl)c(=O)[nH]1` reads 60.9% (active); that for `COC(=O)CSc1nnc(N2CCN(c3ccccc3)CC2)s1`, 75.5% (active).
Next, `COc1ccc(OCCN2C(=O)CN(/C=C/c3ccccc3)C2=O)cc1`: -5.21%; `COc1cc(NC(=O)c2ccc(N3CCC(C)=N3)cc2)cc(OC)c1`: 71% (active).
Next, `N=c1oc2c([N+](=O)[O-])cc(N3CCCCC3)cc2cc1-c1nc2ccccc2s1`: 5.54%; `COC(=O)Cc1ccc(NC(=O)c2cnccn2)cc1`: 87.5% (active).
On to `CC(C)c1ccc(-n2[nH]nnc2=S)cc1`, for which the inhibition is 70.6% (active).
Next, `Cc1ncc(CNC(=O)N2CCC(C(C)C)CC2)s1`: -9.36%.
As for `Clc1ccc(C2CC(c3ccc(Cl)cc3)n3nnnc3N2)cc1` (configuration not stated), the inhibition is 66.5% (active).
Next, `O=C(O)c1cccnc1Nc1ccc(Cl)c(Cl)c1`: 63.9% (active); `Cn1c(CNC(=O)Cc2c(Cl)cccc2Cl)n[nH]c1=S`: 8.23%; `O=[N+]([O-])c1ccc(C2SCCS2)cc1`: -11.2%.
The result for `CC(NC(=O)CCc1nnc(Cc2ccc(-c3ccccc3)cc2)o1)c1ccccc1` (configuration not stated) reads 37.7%; that for `O=C1CC(c2ccc(O)cc2)Oc2ccccc21` (configuration not stated), 72.9% (active); that for `Cc1c(O)cccc1C(=O)NC1CC(=O)N(CC2CCCCC2)C1` (configuration not stated), -18.6%.
Next, `Cc1cc(-c2ccc(NC3=NCCCS3)cc2)nc2ccccc12`: 20.2%; `CC(C)(C)c1ccc(-c2nnc(SCC(N)=O)o2)cc1`: 98.8% (active).
For `Cc1[nH]n(-c2nc3ccccc3s2)c(=O)c1C=NC(C)c1ccccc1` (configuration not stated), the inhibition was 86.9% (active).
Next, `COC(=O)C(Nc1ccc(OC)cc1)(c1cc(OC)c(O)c(OC)c1)C(F)(F)F` (configuration not stated): 84% (active); `NC(=S)Nc1ccc(F)c(Cl)c1`: 4.04%.
Next, `CCc1ccc(C(=O)Nc2ccc(Br)cc2)s1`: 73.9% (active); `CCCCNC(=S)NNc1ncnc2sc(C)c(C)c12`: 65.6% (active); `O=C(C=Cc1cccs1)NCc1ccc2c(c1)OCO2`: -6.77%.
Next, `FC(F)Oc1ccc(NC(=S)Nc2cccnc2)cc1Cl`: 92.8% (active); `CCS(=O)(=O)N1CCC(C(=O)Nc2nc(-c3ccc(Br)cc3)cs2)CC1`: 33.8%.
For the molecule `O=c1c2cc(-c3cccs3)nn2ccn1Cc1nc(-c2ccccc2)no1`, the inhibition was 4.57%.
Next, `CCOc1cc(C=CC(=O)c2ccc(Cl)cc2)ccc1O`: 54% (active); `Cn1cccc1C(=O)NS(=O)(=O)c1ccc(C#N)c(Cl)c1`: 15%.
Next, `COc1cccc(OCCCCOc2ccc3ccccc3c2)c1`: 78.5% (active).
Regarding `O=S(=O)(Nc1nc2ccccc2s1)c1ccc(Cl)s1`, the inhibition was 93.7% (active).
The result for `CCc1c(C)nc(-n2nc(C)cc2NC(=O)c2cc3ccccc3o2)[nH]c1=O` reads -38.5%.
Next, `COc1ccc(-c2oncc2-c2ccccc2)c(O)c1`: -29.6%; `O=C(NCCOc1cccc(C(F)(F)F)c1)c1ccc(Cl)c([N+](=O)[O-])c1`: 54.2% (active).
Next, `Cc1cccn2c(=O)c(C=NCCO)c(NCc3ccco3)nc12`: 45.5%; `CCCCn1nc(C)c(C(=O)Nc2cc(C)ccc2F)c1Cl`: 60.1% (active); `COc1cc(C)ccc1OCCCOc1ccc([N+](=O)[O-])cc1`: 41.8%.
With `O=[N+]([O-])c1c(Sc2nnnn2-c2ccccc2)nc2sccn12`, the inhibition was 99.2% (active).
Next, `COc1cccc(-c2ccnc3[nH]n(-c4ccccc4)c(=O)c23)c1`: 46.4%; `CCc1ccc(CCOc2ccc(CC3SC(=O)NC3=O)cc2)nc1` (configuration not stated): 38.2%.
Next, `N[C@@H](C(=O)O)[C@@H](O)[C@H](O)[C@H](O)CO`: -6.84%; `COc1ccc(Cl)cc1C(=O)Nc1cc(-c2cccs2)nn1-c1nc(C)cc(=O)[nH]1`: 96.4% (active); `Cc1cnc(CNC(=O)C2CC2c2ccc(F)c(F)c2)o1` (configuration not stated): -29.9%.
For the molecule `COc1cccc(OC)c1OCCCOc1ccc(C)cc1Br`, the inhibition is 87.8% (active).
Next, `O=c1c(Cl)c(Cl)cnn1CCOc1ccc(Br)cc1`: 33.5%.
The result for `O=C(CCc1n[nH]c(=S)[nH]c1=O)NCc1cccc(C(F)(F)F)c1` reads -13.8%; that for `CCN1CCc2c(sc(NC(=O)c3ccco3)c2-c2nc3ccccc3s2)C1`, 87.1% (active); that for `O=P(NCc1ccccc1)(Oc1ccccc1)Oc1ccccc1`, 81.5% (active).
For the molecule `COc1cc(C(=O)C=Cc2ccc(OC(F)F)cc2)ccc1O`, the inhibition was 17.6%.
In the case of `Cc1ncsc1C(=O)Nc1scc(C2CCCCC2)c1C(N)=O`, the inhibition is 24.3%.
For the molecule `Cc1ccccc1N1CCN(C(=O)CCc2nnc(CCCc3ccccc3)o2)CC1`, the inhibition was 26%.
Next, `OCCc1ccc(-c2noc(C3CCC3)n2)cc1`: 40.7%.
Next, `O=[N+]([O-])c1cc(NC(=S)NC2CCCCC2)ccc1Cl`: 99.3% (active); `O=C(Nc1ccc(F)cc1F)C1CCN(C(=O)c2cccnc2)CC1`: 85.7% (active); `CCC(C(=O)c1ccc2ncccc2c1)c1ccccc1` (configuration not stated): 58.2% (active).
Next, `Cc1nc(SCC(=O)N2CCCCC2C)c2c3c(sc2n1)CCCC3` (configuration not stated): 51.5% (active); `N#Cc1cccc(NC(=O)C2C3CC4CC(C3)CC2C4)c1` (configuration not stated): 28.5%.
Turning to `CC(NC(=O)c1cccs1)c1ccc(Cl)s1` (configuration not stated), the inhibition is -37.7%.
The result for `CCn1c2ccccc2c2nc3ccccc3nc21` reads -25.2%.
The result for `Cc1ccccc1-c1noc(-c2cccc(NC(=O)CCN3CCCO3)c2)n1` reads 19.4%.
Take `CN(Cc1ccc(O)cc1)C(=O)C1=NOC(c2ccccc2)C1` (configuration not stated): the inhibition is 66.5% (active).
